Test results: PubChem BioAssay (NCI)
Compounds without any hit were thinned out: in the full panel of roughly 79,000, 15% have a hit. Unmarked numbers belong to inactive results. Active and inactive are the calls of the source. Cut-off read from the data, not from the text of the source: active = growth inhibition above about 70%; inactive = the rest.

Key:
[1] = NCI Yeast Anticancer Drug Screen. Data for the rad50 strain (AID 155);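 note: 0% = growth of vehicle-only cultures of the same strain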; conditions: S. cerevisiae rad50 strain growth inhibition, stronger effect = higher value
Method in brief: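 Growth of the mutant yeast was measured after compound exposure and referenced to vehicle-treated cultures.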

[2] = NCI Yeast Anticancer Drug Screen. Data for the mec2-1 strain (AID 157); conditions: S. cerevisiae mec2-1 strain, stronger effect = higher value
Method in brief: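 Each compound was tested on mec2-1 yeast, a strain altered in DNA damage repair or cell cycle control. Growth inhibition is reported relative to vehicle.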

[3] = NCI Yeast Anticancer Drug Screen. Data for the sgs1 mgt1 strain (AID 161);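 note: 0% = growth of cultures given vehicle only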; conditions: S. cerevisiae sgs1 mgt1 strain, stronger effect = higher value
Method in brief: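 Test agents were incubated with a DNA-repair-mutant yeast strain. Growth was then read and compared against vehicle-treated controls.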

[4] = NCI Yeast Anticancer Drug Screen. Data for the cln2 rad14 strain (AID 165);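 note: 0% = growth equal to vehicle treated cultures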; conditions: S. cerevisiae cln2 rad14 strain, stronger effect = higher value
Method in brief: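 Test compounds were added to cln2 rad14 yeast cultures; inhibition of growth was then determined by comparison with vehicle treatment.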

[5] = NCI Yeast Anticancer Drug Screen. Data for the bub3 strain (AID 167); conditions: S. cerevisiae bub3 mutant strain, stronger effect = higher value
Method in brief: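 Whole-cell yeast assay. The mutant strain was incubated with compounds, and growth inhibition was determined by comparison with vehicle-treated cells.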

[6] = NCI Yeast Anticancer Drug Screen. Data for the mlh1 rad18 strain (AID 175); conditions: S. cerevisiae mlh1 rad18 strain growth inhibition, stronger effect = higher value
Method in brief: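 Inhibition values reflect reduced growth of mutant yeast versus vehicle-treated controls following compound exposure; the mutations affect DNA damage repair.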

[7] = at 5.0 µM (retest, dose inferred, filed as 0.5)
[8] = at 50.0 µM (retest, dose inferred, filed as 5.0)

SMILES | growth inhibition [1, 7] | growth inhibition [1, 8] | growth inhibition ([1]; at 50.0 µM) | growth inhibition [2, 7] [%] | growth inhibition [2, 8] | growth inhibition ([2]; at 50.0 µM) | growth inhibition [3, 7] | growth inhibition [3, 8] | growth inhibition ([3]; at 50.0 µM) | growth inhibition [4, 7] | growth inhibition [4, 8] | growth inhibition ([4]; at 50.0 µM) | growth inhibition [5, 7] | growth inhibition [5, 8] | growth inhibition ([5]; at 50.0 µM) | growth inhibition [6, 7] | growth inhibition [6, 8] | growth inhibition ([6]; at 50.0 µM)
Cc1ccc(S)c(S)c1 | 65% | 53% | 63.4% | 52 | 34% | 35.9% | 44% | 28% | 39.3% | 81% (active) | 93% (active) | 77.7% (active) | 92% (active) | 93% (active) | 64.6% | 95% (active) | 93% (active) | 41.5%
O=C(O)Cc1c(-c2noc(-c3ccccc3)c2CC(=O)O)noc1-c1ccccc1 | -10% | -3% | 28.5% | 8 | -2% | 46.8% | -16% | -8% | 26.6% | 1% | -10% | 58.4% | -7% | 0% | 97.1% (active) | 4% | -9% | 40.1%
O=C1OCC/C1=C1/CCOC1 | 73% (active) | 97% (active) | 99.2% (active) | 65 | 98% (active) | 99.3% (active) | 82% (active) | 98% (active) | 50.3% | 51% | 97% (active) | 98.8% (active) | 61% | 97% (active) | 99.2% (active) | 78% (active) | 97% (active) | 99.5% (active)
CCN(CC)CCOc1ccc(NC(=S)Nc2ccc(OCC(C)C)cc2)cc1 | 2% | 54% | 66.1% | 29 | 65% | 34.1% | 42% | 76% (active) | 81.8% (active) | 10% | 53% | 83.9% (active) | 4% | 47% | 76% (active) | 46% | 74% (active) | 80.9% (active)
CCCCCCCCCCCCCCCCC#N | -6% | -8% | 50.4% | -2 | -4% | -7.4% | 0% | -4% | 52.1% | 2% | 0% | 16.2% | -3% | -9% | 52.2% | -5% | -5% | 24.1%
